Measured values taken from paper PMC5515408, “Sequence-specific DNA binding by MYC/MAX to low-affinity non-E-box motifs”.
The full ranking holds about 4,500 sequences; the median of “log2 normalized fluorescence” is about -0.34, and the highest 2% start at about 3.3. Only a selection was taken, and the highest values are over-represented in it overall.

The sequences below were run against MAX:MAX (p21) (human, UniProt P61244-2 1-151) (assay: protein-binding microarray (anti-MAX antibody); PBM: 15 mM Tris-HCl pH 7.5, 100 mM KCl, 0.075% NP40, 7.5 mM beta-mercaptoethanol, 375 ng/ul BSA, 8 ng/ul poly(dA-dT):(dA-dT), 550 ng complex, 60 min, room tempe; high values mean tight binding). Details: protein: recombinant; tags: 6xHis; chain copies: 2; label: 3' end of printed strand (linker) attached to glass slide; dsDNA, one strand shown.
Sequence of MAX:MAX (p21) (P61244 other isoform, or with tags, fused parts or gaps): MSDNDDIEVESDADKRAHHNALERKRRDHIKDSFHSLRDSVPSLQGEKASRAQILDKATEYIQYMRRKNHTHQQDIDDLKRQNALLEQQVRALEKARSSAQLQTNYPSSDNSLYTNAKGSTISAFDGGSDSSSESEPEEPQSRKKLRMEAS
Summary of the method: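 Recombinant His-tagged human MYC:MAX or MAX:MAX dimers (550 ng, expressed in E. coli) were incubated for 60 min at room temperature in Tris-KCl buffer, pH 7.5, with NP40, BSA and poly(dA-dT) competitor. The custom Agilent glass array held ~5000 unique 12-nt sequences, each spotted in triplicate and made double-stranded by primer extension. Bound protein was detected with anti-MAX and secondary antibodies and scanned at 543 nm. Binding is reported as log2 normalized fluorescence.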
“CCGGCTGGCACCTGGTTTTAATAGCTAAGATTACTATATCGACG” was tested, and the binding signal was 1.82 log2 normalized fluorescence.
For “CCGGCAGACACGTGGTGTTAATAGCTAAGATTACTATATCGACG”, the binding signal was 3.28 log2 normalized fluorescence.
For “CCGGCTCACACGTGATATTAATAGCTAAGATTACTATATCGACG”, the binding signal was 3.31 log2 normalized fluorescence.
In the case of “CCGGCTGACAGAACGTATTAATAGCTAAGATTACTATATCGACG”, the binding signal is reported as -0.288 log2 normalized fluorescence.
In the case of “CCGGCTGATGGTAGGTATTAATAGCTAAGATTACTATATCGACG”, the binding signal is reported as 0.124 log2 normalized fluorescence.
“CCGGCTGACTGGATGTATTAATAGCTAAGATTACTATATCGACG” was tested, and the binding signal was -0.202 log2 normalized fluorescence.
“CCGGCGTATACGTGGTATTAATAGCTAAGATTACTATATCGACG” was tested, and the binding signal was 1.62 log2 normalized fluorescence.
With “CCGGCCGACACGTGCTATTAATAGCTAAGATTACTATATCGACG” the binding signal was 3.18 log2 normalized fluorescence.
For “CCGGCTGATGCTGAGTATTAATAGCTAAGATTACTATATCGACG”, the binding signal was 0.00915 log2 normalized fluorescence.
In the case of “CCGGCGTGCACGTGGTATTAATAGCTAAGATTACTATATCGACG”, the binding signal is reported as 3.47 log2 normalized fluorescence.
In the case of “CCGGCTGACATTCAGTATTAATAGCTAAGATTACTATATCGACG”, the binding signal is reported as 0.265 log2 normalized fluorescence.
“CCGGCTGATTGCGAGTATTAATAGCTAAGATTACTATATCGACG” was tested, and the binding signal was -0.512 log2 normalized fluorescence.
“CCGGCTGAAAAACCGTATTAATAGCTAAGATTACTATATCGACG” was tested, and the binding signal was -0.672 log2 normalized fluorescence.
In the case of “CCGGCTGGCACGTGGTATTAATAGCTAAGATTACTATATCGACG”, the binding signal is reported as 3.26 log2 normalized fluorescence.
In the case of “CCGGCTGACACGTGGGTTTAATAGCTAAGATTACTATATCGACG”, the binding signal is reported as 3.39 log2 normalized fluorescence.
With “CCGGCGAACACGTGGTATTAATAGCTAAGATTACTATATCGACG” the binding signal was 3.34 log2 normalized fluorescence.
For “CCGGCTGACACGTGGCGTTAATAGCTAAGATTACTATATCGACG”, the binding signal was 3.2 log2 normalized fluorescence.
“CCGGCGAACACGTAGTATTAATAGCTAAGATTACTATATCGACG” was tested, and the binding signal was 2.25 log2 normalized fluorescence.
With “CCGGCTGAAGCGGGGTATTAATAGCTAAGATTACTATATCGACG” the binding signal was 0.358 log2 normalized fluorescence.
“CCGGCCGACACGCGGTATTAATAGCTAAGATTACTATATCGACG” was tested, and the binding signal was 2.86 log2 normalized fluorescence.
“CCGGCTGACCCAGTGTATTAATAGCTAAGATTACTATATCGACG” was tested, and the binding signal was -0.0826 log2 normalized fluorescence.
“CCGGCTGGCACGTGGTGTTAATAGCTAAGATTACTATATCGACG” was tested, and the binding signal was 3.4 log2 normalized fluorescence.
In the case of “CCGGCATACACTTGGTATTAATAGCTAAGATTACTATATCGACG”, the binding signal is reported as 1.54 log2 normalized fluorescence.
In the case of “CCGGCTGATGGGTAGTATTAATAGCTAAGATTACTATATCGACG”, the binding signal is reported as -0.121 log2 normalized fluorescence.
